From PubChem BioAssay (EPA / NIEHS) come the findings set out here.

A short description of assay [1]: ATG_E_Box_CIS: Attagene CIS-FACTORIAL HepG2 Assay for human Enhancer Box (E-box) (AID 2282936). Particulars: HepG2 E-box cis-reporter transcription, actives raise or lower the signal. In outline:
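HepG2 cells transiently transfected with multiplexed cis-element reporter units, dosed 24 h; reporter mRNA quantified by RT-PCR, 6-FAM labelling, HpaI digestion and capillary electrophoresis. E-box (USF1) signal fitted bidirectionally vs DMSO.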

Assay [2] is described as follows: ATG_M_61_CIS: Attagene CIS-FACTORIAL HepG2 Assay for M61 Transcription Factor (Internal Marker) (AID 2282937). The conditions noted are these: HepG2 Attagene CIS-FACTORIAL M61 internal marker reporter; actives raise or lower the signal. In outline:
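Human liver HepG2, transient MRTU transfection (cis promoter elements), 24 h compound. Total RNA → oligo(dT) RT → PCR → FAM label → HpaI → CE. Internal background marker; bidirectional fitting, DMSO = baseline.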

Assay [3] can be described thus: ATG_EGR_CIS: Attagene CIS-FACTORIAL HepG2 Assay for human Early Growth Response 1 (EGR1) (AID 2282938). The conditions noted are these: HepG2 Attagene CIS-FACTORIAL EGR reporter mRNA; actives raise or lower the signal. In outline: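 Transient transfection of human HepG2 with multiple cis-regulated reporter units, chemical exposure 24 h, total RNA isolated. Reverse transcription, PCR, fluorescent labelling and capillary electrophoresis quantify reporter transcripts; activity fitted bidirectionally against DMSO.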

The nature of assay [4]: ATG_M_19_CIS: Attagene CIS-FACTORIAL HepG2 Assay for M19 Transcription Factor (Internal Marker) (AID 2282939). Particulars: HepG2 Attagene CIS-FACTORIAL M19 internal marker reporter; actives raise or lower the signal. In a few lines:
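Readout: fluorescent reporter-transcript fragments by capillary electrophoresis after RT-PCR. Human HepG2 liver cells carried transfected MRTU constructs reporting endogenous transcription-factor activity; exposure 24 h. Gain or loss of signal fitted relative to DMSO.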

Assay [5] in a line: ATG_Ets_CIS: Attagene CIS-FACTORIAL HepG2 Assay for human Erythroblast Transformation Specific (ETS) (AID 2282941). The conditions noted are these: HepG2 ETS cis-reporter transcription, actives raise or lower the signal. In outline: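 After transient cis-reporter transfection, HepG2 cells receive test chemical for 24 h. Reporter mRNA levels, measured by RT-PCR and capillary electrophoresis fluorescence, are analysed bidirectionally relative to the DMSO baseline.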

For assay [6], the target named is Hepatocyte nuclear factor 3-beta (Homo sapiens) (UniProt Q9Y261). Nature of the assay: ATG_FoxA2_CIS: Attagene CIS-FACTORIAL HepG2 Assay for human Forkhead box A2 (FOXA2) (AID 2282942). Particulars: HepG2 cis-reporter transcription factor activity, 24 h; actives raise or lower the signal. In a few lines: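 Transient MRTU transfection of HepG2 liver cells; 24 h treatment; total RNA → oligo(dT) RT → PCR → FAM primer extension → HpaI cut → CE. Bidirectional fit vs DMSO.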

A short description of assay [7]: ATG_FoxO_CIS: Attagene CIS-FACTORIAL HepG2 Assay for human Forkhead box O (FoxO) (AID 2282943). Particulars: HepG2 Attagene cis-reporter, FoxO element, mRNA; actives raise or lower the signal. In a few lines:
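Transfected HepG2 reporter cells exposed to test chemical for 24 h; reporter RNA measured by reverse transcription, PCR and fluorescent capillary electrophoresis; curves fitted for increases and decreases against DMSO.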

Assay [8] is described as follows: ATG_GATA_CIS: Attagene CIS-FACTORIAL HepG2 Assay for human GATA Binding Protein (AID 2282944). The conditions noted are these: HepG2 GATA cis-element reporter, Attagene multiplex mRNA; actives raise or lower the signal. In a few lines:
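Read-out: fluorescent reporter mRNA fragments resolved by capillary electrophoresis after RT-PCR. Human liver HepG2 cells carried transiently transfected cis-regulated reporter constructs; chemicals incubated 24 h; gain or loss of signal fitted relative to DMSO.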

Assay [9] in a line: ATG_GLI_CIS: Attagene CIS-FACTORIAL HepG2 Assay for human Zinc Finger Protein GLI1 (AID 2282945). Particulars: HepG2, Attagene cis-factorial reporter mRNA, GLI element; actives raise or lower the signal. In outline: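 Transiently transfected HepG2 cells report endogenous transcription factor activity via cis-element-driven reporter units. After 24 h compound exposure, reporter mRNA was measured by RT-PCR with capillary electrophoresis; bidirectional fitting against DMSO baseline.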

The nature of assay [10]: ATG_ISRE_CIS: Attagene CIS-FACTORIAL HepG2 Assay for human Interferon Regulatory Factor 1 (IRF1) binding to an Interferon-Stimulated Response Element (ISRE) (AID 2282948). Particulars: HepG2 ISRE cis-reporter (Attagene), mRNA transcription readout; actives raise or lower the signal. In a few lines: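 Quantitation relies on labelled RT-PCR fragments separated by capillary electrophoresis. Human HepG2 cells bearing cis-promoter reporter constructs were treated 24 h; DMSO served as baseline for bidirectional fitting.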

Assay [11] can be described thus: ATG_M_32_CIS: Attagene CIS-FACTORIAL HepG2 Assay for M32 Transcription Factor (Internal Marker) (AID 2282949).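 Also: background control marker of the multiplexed CIS panel rather than a real target.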 Particulars: HepG2 Attagene cis-factorial M32 reporter, mRNA; actives raise or lower the signal. In outline: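 Fluorescent capillary electrophoresis peaks of HpaI-digested, FAM-labelled RT-PCR reporter products give the signal. Source: transiently transfected human liver HepG2 cells, 24 h after chemical dosing; bidirectional fitting against DMSO.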

Assay [12] in a line: ATG_M_06_CIS: Attagene CIS-FACTORIAL HepG2 Assay for M06 Transcription Factor (Internal Marker) (AID 2282950). Particulars: HepG2 Attagene CIS-FACTORIAL M06 internal marker reporter; actives raise or lower the signal. In a few lines:
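Terse: HepG2, transient MRTU transfection (FuGene 6), 24 h dosing; total RNA, oligo(dT) RT, PCR, FAM label, HpaI cut, capillary electrophoresis; bidirectional fit vs DMSO baseline; background-control endpoint.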

For assay [13], the target named is Hypoxia-inducible factor 1-alpha (Homo sapiens) (UniProt Q16665). Nature of the assay: ATG_HIF1a_CIS: Attagene CIS-FACTORIAL HepG2 Assay for human Hypoxia Inducible Factor 1 (HIF1A) (AID 2282951). The conditions noted are these: HepG2 Attagene cis-factorial HIF1a reporter transcription; actives raise or lower the signal. In a few lines: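 Transient MRTU transfection of human HepG2 liver cells, 24 h compound treatment, then total RNA isolation, oligo(dT) reverse transcription, PCR amplification, fluorescent labelling and capillary electrophoresis of reporter fragments. Gain or loss relative to DMSO.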

For assay [14], the target named is Hepatocyte nuclear factor 6 (Homo sapiens) (UniProt Q9UBC0). Description: ATG_HNF6_CIS: Attagene CIS-FACTORIAL HepG2 Assay for human Hepatocyte Nuclear Factor 6 (HNF6) (AID 2282952). Particulars: HepG2 Attagene cis-factorial HNF6 reporter transcription; actives raise or lower the signal. In a few lines: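 HepG2, transient MRTU transfection (cis promoters); 24 h chemical exposure; total RNA → oligo(dT) RT → PCR → 6-FAM labelling → HpaI cut → CE; bidirectional fit vs DMSO.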

The target of assay [15] is Heat shock factor protein 1 (Homo sapiens) (UniProt Q00613). Description: ATG_HSE_CIS: Attagene CIS-FACTORIAL HepG2 Assay for human Heat Shock Transcription Factor 1 (HSE) (AID 2282953). Particulars: HepG2 HSE cis-reporter, Attagene RNA transcription; actives raise or lower the signal. In a few lines: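 Read-out: fluorescence of reporter-specific RT-PCR fragments separated by capillary electrophoresis. HepG2 carrying transfected cis-element reporter units; 24 h dosing; activity fitted in both directions relative to DMSO baseline.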

Assay [16] in a line: ATG_MRE_CIS: Attagene CIS-FACTORIAL HepG2 Assay for human Metal Responsive Element (MRE) (AID 2282954). The conditions noted are these: HepG2 MRE cis-reporter transcription, Attagene multiplex; actives raise or lower the signal. In a few lines: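 HepG2 cells transiently transfected with cis-element-driven reporter units; mRNA measured 24 h after dosing. Reporter transcripts quantified by RT-PCR, FAM labelling, HpaI digestion and capillary electrophoresis; bidirectional fit versus DMSO.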

The nature of assay [17]: ATG_PBREM_CIS: Attagene CIS-FACTORIAL HepG2 Assay for human Phenobarbital-responsive Enhancer Module (PBREM) (AID 2282955). Particulars: HepG2 PBREM cis-reporter, Attagene multiplexed transcription; actives raise or lower the signal. In a few lines: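 Endogenous transcription factors in human liver HepG2 cells drive a PBREM cis-element reporter, whose transcript level after 24 h treatment is quantified by RT-PCR with capillary electrophoresis; activity fitted in both directions against DMSO.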

In assay [18] the target is Bile acid receptor (Homo sapiens) (UniProt Q96RI1). Description: ATG_IR1_CIS: Attagene CIS-FACTORIAL HepG2 Assay for human Nuclear Receptor Subfamily 1 Group H Member 4 (NR1H4), IR1 submotif (AID 2282946). Particulars: IR1 reporter transcription, actives raise or lower the signal. In outline: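 HepG2 cells transiently transfected with multiple cis-promoter-driven reporter units to measure endogenous transcription factor activity; 24 h exposure. Reporter mRNA read by RT-PCR, FAM labelling, HpaI digestion and capillary electrophoresis. Bidirectional fit versus DMSO.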

Assay [19] is described as follows: ATG_ERE_CIS: Attagene CIS-FACTORIAL HepG2 Assay for Estrogen Response Element (ERE) (AID 2282940). The conditions noted are these: HepG2 ERE cis-reporter, Attagene RNA transcript; actives raise or lower the signal. In a few lines:
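Readout: reporter mRNA induction by RT-PCR, FAM-labelled primer extension, HpaI digestion and capillary electrophoresis, 24 h after dosing transfected HepG2 cells. Endogenous transcription factors act on cis-element-regulated reporters. Gain or loss fitted against DMSO.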

Assay [20] in a line: ATG_GRE_CIS: Attagene CIS-FACTORIAL HepG2 Assay for human Glucocorticoid Response Elements (GRE) (AID 2282947). Particulars: HepG2 GRE cis-reporter, Attagene multiplex mRNA; actives raise or lower the signal. In a few lines:
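Transiently transfected HepG2 cells carrying GRE cis-reporter units (endogenous TF activity) dosed 24 h; reporter mRNA quantified by RT-PCR, 6-FAM labelling, HpaI digestion and capillary electrophoresis. Bidirectional fit versus DMSO baseline.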

Molecules are shown by their SMILES. The source made the active and inactive calls. The calls were made as follows: active = hit-call score of the fitted dose curve at least 0.9, where 1 is the maximum; inactive = score below 0.9.

Heat shock factor protein 1 (Homo sapiens), sequence (Q00613 whole entry, looked up, the tested form may be a part): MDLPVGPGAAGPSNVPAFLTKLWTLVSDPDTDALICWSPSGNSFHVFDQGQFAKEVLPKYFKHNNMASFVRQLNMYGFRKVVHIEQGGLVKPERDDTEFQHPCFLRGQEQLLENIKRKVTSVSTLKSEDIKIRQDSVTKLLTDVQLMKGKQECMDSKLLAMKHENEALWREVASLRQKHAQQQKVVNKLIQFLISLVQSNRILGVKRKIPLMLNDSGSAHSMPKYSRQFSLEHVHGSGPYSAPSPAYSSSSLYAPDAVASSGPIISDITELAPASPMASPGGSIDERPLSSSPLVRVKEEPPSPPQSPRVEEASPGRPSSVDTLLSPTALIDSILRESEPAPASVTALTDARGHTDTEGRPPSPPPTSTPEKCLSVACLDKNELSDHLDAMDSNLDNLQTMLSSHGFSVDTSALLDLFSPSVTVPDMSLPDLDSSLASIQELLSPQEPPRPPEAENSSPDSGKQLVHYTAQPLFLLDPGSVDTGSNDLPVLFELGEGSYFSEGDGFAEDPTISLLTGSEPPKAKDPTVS
Hypoxia-inducible factor 1-alpha (Homo sapiens), sequence (Q16665 whole entry, looked up, the tested form may be a part): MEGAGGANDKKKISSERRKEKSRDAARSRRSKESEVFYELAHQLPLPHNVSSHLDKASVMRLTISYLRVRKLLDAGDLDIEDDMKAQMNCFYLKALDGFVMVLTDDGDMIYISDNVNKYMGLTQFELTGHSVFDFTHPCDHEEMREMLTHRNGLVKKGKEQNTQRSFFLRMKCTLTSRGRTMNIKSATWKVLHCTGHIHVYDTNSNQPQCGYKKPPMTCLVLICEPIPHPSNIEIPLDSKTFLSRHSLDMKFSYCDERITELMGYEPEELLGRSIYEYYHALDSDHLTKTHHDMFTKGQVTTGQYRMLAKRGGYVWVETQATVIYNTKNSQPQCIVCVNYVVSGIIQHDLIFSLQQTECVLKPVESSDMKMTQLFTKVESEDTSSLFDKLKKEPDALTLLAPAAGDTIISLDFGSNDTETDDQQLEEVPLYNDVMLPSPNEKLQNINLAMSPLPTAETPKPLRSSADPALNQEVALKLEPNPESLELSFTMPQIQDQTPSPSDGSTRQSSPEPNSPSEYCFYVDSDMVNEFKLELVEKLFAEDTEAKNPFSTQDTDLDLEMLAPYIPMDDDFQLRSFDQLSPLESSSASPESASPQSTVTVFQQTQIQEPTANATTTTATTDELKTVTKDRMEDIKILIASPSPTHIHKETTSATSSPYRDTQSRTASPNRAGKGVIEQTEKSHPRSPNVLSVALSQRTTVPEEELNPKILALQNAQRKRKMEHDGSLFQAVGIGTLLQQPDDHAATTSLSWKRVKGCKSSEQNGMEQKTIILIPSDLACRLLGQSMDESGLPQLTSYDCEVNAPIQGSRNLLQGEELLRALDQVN
Hepatocyte nuclear factor 3-beta (Homo sapiens), sequence (Q9Y261 whole entry, looked up): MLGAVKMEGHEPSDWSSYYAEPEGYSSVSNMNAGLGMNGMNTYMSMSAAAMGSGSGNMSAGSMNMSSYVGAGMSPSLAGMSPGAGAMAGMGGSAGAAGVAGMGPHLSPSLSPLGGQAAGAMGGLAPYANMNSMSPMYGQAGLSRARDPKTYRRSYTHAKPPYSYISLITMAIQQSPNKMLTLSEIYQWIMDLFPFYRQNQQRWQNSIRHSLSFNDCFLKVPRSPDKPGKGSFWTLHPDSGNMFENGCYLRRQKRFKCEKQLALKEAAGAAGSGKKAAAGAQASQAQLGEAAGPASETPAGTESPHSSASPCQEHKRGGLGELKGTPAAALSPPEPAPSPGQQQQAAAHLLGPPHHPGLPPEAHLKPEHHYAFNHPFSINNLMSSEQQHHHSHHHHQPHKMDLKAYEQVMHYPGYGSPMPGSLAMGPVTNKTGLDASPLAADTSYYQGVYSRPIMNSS
Hepatocyte nuclear factor 6 (Homo sapiens), sequence (Q9UBC0 whole entry, looked up): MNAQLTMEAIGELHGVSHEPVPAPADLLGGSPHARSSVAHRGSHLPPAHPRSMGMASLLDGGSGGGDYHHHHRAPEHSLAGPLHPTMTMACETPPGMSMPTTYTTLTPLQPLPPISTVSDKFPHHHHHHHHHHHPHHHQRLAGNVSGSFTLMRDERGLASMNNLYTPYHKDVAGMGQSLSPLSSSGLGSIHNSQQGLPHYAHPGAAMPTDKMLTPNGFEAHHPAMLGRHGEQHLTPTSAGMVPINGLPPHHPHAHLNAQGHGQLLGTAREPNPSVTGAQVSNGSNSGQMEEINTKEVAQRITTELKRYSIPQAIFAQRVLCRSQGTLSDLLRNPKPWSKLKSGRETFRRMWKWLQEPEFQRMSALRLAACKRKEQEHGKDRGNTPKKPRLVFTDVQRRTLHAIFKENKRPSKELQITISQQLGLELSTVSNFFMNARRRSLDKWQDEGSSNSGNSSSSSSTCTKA
Bile acid receptor (Homo sapiens), sequence (Q96RI1 whole entry, looked up): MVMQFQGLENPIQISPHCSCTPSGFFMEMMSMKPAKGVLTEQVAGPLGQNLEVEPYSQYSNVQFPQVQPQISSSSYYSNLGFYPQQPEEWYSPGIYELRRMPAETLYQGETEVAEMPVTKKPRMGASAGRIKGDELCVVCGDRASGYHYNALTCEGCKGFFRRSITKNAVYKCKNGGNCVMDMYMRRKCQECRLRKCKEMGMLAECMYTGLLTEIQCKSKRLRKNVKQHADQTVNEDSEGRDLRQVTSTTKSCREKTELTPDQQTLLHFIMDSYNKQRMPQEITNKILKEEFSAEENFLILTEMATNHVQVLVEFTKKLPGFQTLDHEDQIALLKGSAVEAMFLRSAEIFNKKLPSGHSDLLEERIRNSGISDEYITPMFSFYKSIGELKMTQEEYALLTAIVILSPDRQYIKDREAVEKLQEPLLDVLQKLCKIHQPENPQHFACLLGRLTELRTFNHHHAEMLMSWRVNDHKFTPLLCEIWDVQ

As to `O=C(O)CC(O)C(=O)O` (stereo unspecified), the result in assay [1], in [2], in [3], in assay [4], in assay [5] and in assay [6] was inactive. For the same compound, the outcome in assay [7], in assay [8], in assay [9], in assay [10], in assay [11] and in assay [12] was inactive. Further, the call in assay [13], in [14], in [15], in assay [16] and in assay [17] was inactive.
As to `CCNc1ccccc1`, the result in [1], in assay [2], in [3], in assay [4], in [5] and in [6] was inactive. Further, the outcome in assay [7], in [8], in [9], in assay [18], in assay [10] and in assay [12] was inactive. In addition, the compound was classed as inactive in assay [14], in assay [15], in [16] and in [17]. Further, in assay [13], the AC50 is 59.4 µM (active).
Turning to `Nc1ccc(Nc2ccccc2)cc1`, the call in assay [2], in assay [3], in assay [4], in assay [5], in [6] and in assay [7] was inactive. Moreover, the call in [8], in assay [9], in [20], in assay [10], in assay [11] and in assay [12] was inactive. Besides, the outcome in assay [13], in assay [14], in [15], in assay [16] and in assay [17] was inactive. In assay [19], the concentration at half-maximal activity (AC50) is 35.1 µM (active).
As for `CC(=O)OCCC(C)C`, the outcome in assay [1], in assay [2], in [3], in assay [4], in assay [5] and in [6] was inactive. Further, the outcome in assay [7], in assay [8], in assay [9], in [20], in assay [10] and in assay [11] was inactive. For the same compound, the compound was called inactive in assay [12], in assay [13], in assay [14], in assay [15], in [16] and in [17].
Take `O=C1CCCCCN1`: the result in assay [1], in [2], in assay [3], in assay [4], in assay [5] and in assay [6] was inactive. In addition, the compound was classed as inactive in assay [7], in assay [8], in assay [9], in [18], in assay [10] and in [12]. Moreover, the compound was called inactive in [13], in assay [14], in assay [15], in assay [16] and in assay [17].
For the compound `Nc1nc2ncc(CNc3ccc(C(=O)N[C@@H](CCC(=O)O)C(=O)O)cc3)nc2c(=O)[nH]1`, the outcome in [1], in [2], in assay [3], in assay [4], in [5] and in [6] was inactive. Besides, the result in assay [7], in assay [8], in assay [9], in assay [20], in assay [10] and in [11] was inactive. The call in [12], in assay [14], in [15], in assay [16] and in assay [17] was inactive.
As for `O=C(O)c1cccc(N(Cc2cccnc2)c2ccc(OC(F)F)c(OC(F)F)c2)c1`, the outcome in [1], in assay [2], in assay [3], in assay [4], in assay [5] and in assay [6] was inactive. Moreover, the result in assay [7], in assay [8], in assay [9], in assay [10], in [11] and in assay [12] was inactive. Besides, the compound was called inactive in assay [13], in assay [14], in [15], in assay [16] and in assay [17].

The AC50 is the concentration giving half of the maximal activity seen.
